Source: PubChem
Compounds with a hit are over-represented: about 27% of the library has one in this group of screens.
CYP2C9 act: increases human cytochrome P450 2C9 activity. P11712. recombinant CYP2C9, luciferin-H conversion, luminescence; active compounds read high; factor 1 = untreated enzyme, 0 = blocked. activation factor at 5 µM. 96,000 tested, 1.4% active;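 active = activation factor of 2 or more for CYP2C9 at a 5 µM dose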;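 also: 0 = sulfaphenazole-blocked wells and 1 = vehicle-only wells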
Target sequence (P11712 whole entry, looked up): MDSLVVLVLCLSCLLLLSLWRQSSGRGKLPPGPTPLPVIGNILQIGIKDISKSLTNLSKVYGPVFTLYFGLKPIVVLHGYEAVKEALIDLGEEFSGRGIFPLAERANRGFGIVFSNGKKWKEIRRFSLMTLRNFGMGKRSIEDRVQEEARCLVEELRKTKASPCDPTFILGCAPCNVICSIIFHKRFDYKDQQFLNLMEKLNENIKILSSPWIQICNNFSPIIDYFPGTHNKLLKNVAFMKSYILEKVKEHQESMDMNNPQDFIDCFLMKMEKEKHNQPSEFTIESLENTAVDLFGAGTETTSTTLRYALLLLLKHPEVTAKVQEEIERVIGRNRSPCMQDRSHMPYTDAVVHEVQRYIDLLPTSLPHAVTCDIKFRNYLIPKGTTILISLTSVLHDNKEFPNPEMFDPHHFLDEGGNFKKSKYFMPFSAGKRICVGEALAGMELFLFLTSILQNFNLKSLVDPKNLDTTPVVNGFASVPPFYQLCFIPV
CYP2C9 inh: human CYP2C9 inhibition | P11712 | CYP2C9 Supersomes, luciferin-H conversion, luminescence | inhibition, % at 5 µM | 96,000 tested, 20% active | AID 777;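 active = blocking of liver enzyme CYP2C9 beyond about 50% at 5 µM, limit read from the data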
sEH inh: inhibitors of human soluble epoxide hydrolase. inhibition, % at 2 µM. recombinant human sEH enzymatic activity assay. 91,000 tested, 0.34% active. P34913. AID 707; in the data active = inhibition above about 80%
CYP2C19 inhib: blocks human cytochrome P450 2C19; P33261; CYP2C19 Supersomes, luciferin-H EGE luminescence, 30 min; inhibition, % at 5 µM; 96,000 tested, 21% active; AID 778;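 active = CYP2C19 inhibition above a set limit at 5 µM in the primary screen, cut at about 50% in these data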;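 also: plate controls were negative control wells for no effect and 2.5 mM tranylcypromine positive control for full effect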
sEH act: activators of human soluble epoxide hydrolase; P34913; purified human sEH enzymatic activity, activator screen; activation, % at 2 µM; 91,000 tested, 0.04% active; in the data active = activation above about 37%
CYP2C19 act: activators of human cytochrome P450 2C19; activation factor at 5 µM; recombinant CYP2C19, luciferin-H EGE luminescence; active compounds read high; 0 = fully inhibited enzyme, 1 = untreated enzyme; 96,000 tested, under 10 active; P33261;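 active = activation factor of at least 2 at 5 µM in the primary screen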;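 also: 0 = wells with 2.5 mM tranylcypromine and 1 = vehicle-only wells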
* hit, by the source's call; / = no result given.

SMILES | CYP2C9 act | CYP2C9 inh | sEH inh | CYP2C19 inhib | sEH act | CYP2C19 act
Clc1ccc(CSc2nccn2Cc2ccccc2)cc1 | 1.1 | -9 | -5 | 93* | 3 | 0.1
COc1cccc(C(=O)N2CCN(C3CCC(c4ccccc4)CC3)CC2)c1 (stereo unspecified) | 0.7 | 34 | / | 91* | / | 0.1
Cc1c(CNC(=O)c2nn3c(c2Cl)NC(c2ccccc2)CC3C(F)(F)F)cnn1C (stereo unspecified) | 0.6 | 44 | / | 33 | / | 0.7
COC(=O)Cc1cc(=O)[nH]c(/N=C(\N)Nc2ccccc2C)n1 | / | / | 8 | / | -3 | /
CCOc1ncccc1C(=O)OCC(=O)N1CC(=O)Nc2ccccc21 | 1.3 | -32 | / | -11 | / | 1.1
O=C(NCc1ccco1)C1CCCCN1S(=O)(=O)c1ccc(F)cc1 (stereo unspecified) | 0.7 | 31 | 10 | 61* | -11 | 0.4
CCCn1c(SCC(=O)NCCc2ccc(Cl)cc2Cl)n[nH]c1=O | 0.6 | 35 | 23 | 27 | -24 | 0.7
O=C(NC1CC1)C1CCN(c2ncnc3c2sc2cccc(F)c23)CC1 | 0.3 | 73* | 33 | 61* | -34 | 0.4
O=C(Cn1cnc2c(cnn2-c2ccc(Cl)cc2)c1=O)NCCc1ccccc1 | 0.8 | 20 | 3 | 41 | -2 | 0.6
Cc1c(C(=O)N2CCc3ccccc32)oc2c1C(=O)CC(C)(C)C2 | 0.8 | 23 | -10 | 11 | 13 | 0.9
Cc1ccccc1-n1nc2c(c1NC(=O)c1cc3ccccc3oc1=O)CS(=O)(=O)C2 | 1.1 | -5 | 15 | -6 | -14 | 1.1
CCN(C(=O)COc1ncnc2ccc(Br)cc12)C1CCS(=O)(=O)C1 (stereo unspecified) | 1.1 | -10 | / | -11 | / | 1.1
COc1ccc(C)cc1NC(=O)c1ccc(N(C)S(C)(=O)=O)cc1 | 2.5* | -147 | -6 | 32 | 6 | 0.7
CCOc1ccc(C(C)(C)C)cc1S(=O)(=O)n1nc(C)cc1C | / | / | 15 | / | -10 | /
CCN(CC)S(=O)(=O)c1cc(C(=O)O)ccc1Cl | 1.1 | -12 | 5 | -24 | -1 | 1.2
CCOC(=O)C(NC(=O)c1ccc(Cl)cc1Cl)(Nc1ccc(C)cc1)C(F)(F)F (stereo unspecified) | 0.9 | 15 | -9 | 91* | 7 | 0.1
CC1(C)CC(=O)CC(C)(C)N1OC(=O)c1ccncc1 | 0.5 | 52* | -9 | 67* | 9 | 0.3
O=C1/C(=C/c2ccccc2)Nc2ccccc21 | 0.7 | 28 | 10 | 7 | -7 | 0.9
O=C(OCC(=O)N1CCN(c2ccccc2)CC1)c1ccccn1 | 1.1 | -12 | -11 | 15 | 11 | 0.9
COC(=O)c1ccccc1N(C)S(C)(=O)=O | 1.1 | -10 | 4 | -5 | -4 | 1.1
CN(CC(=O)N1CCN(c2cccc(Cl)c2)CC1)S(=O)(=O)c1cccs1 | 0.2 | 81* | -22 | 82* | 18 | 0.2
Fc1cccc(C[n+]2csc3ccccc32)c1 | 0.4 | 62* | 7 | 37 | -4 | 0.6
COC(=O)C(Sc1nc(C)cc(C)c1C#N)c1ccccc1 (stereo unspecified) | 0.5 | 46 | -3 | 54* | 6 | 0.5
CC(C)=CCSc1nnc(CCNC(=O)OC(C)(C)C)o1 | 0.6 | 36 | -11 | 66* | 12 | 0.3
O=C(CCc1nc2ccccc2[nH]1)Nc1ccccc1 | 0.7 | 33 | / | 62* | / | 0.4
SMILES | CYP2C9 act | CYP2C9 inh | sEH inh | CYP2C19 inhib | sEH act | CYP2C19 act
COc1ccc(N(CC(=O)NCc2ccco2)S(=O)(=O)c2c(C)nn(C)c2C)cc1 | 0.8 | 20 | 6 | 75* | -4 | 0.3
CCC(CC)C(=O)N=C1SC2CS(=O)(=O)CC2N1CCc1ccc(OC)cc1 (stereo unspecified) | 0.2 | 77* | -1 | 80* | 1 | 0.2
COc1ccc(N2C(=O)c3ccccc3NC2c2ccc(OC)c(CSc3ccccn3)c2)cc1 (stereo unspecified) | 0.4 | 58* | 17 | 33 | -19 | 0.7
C/C=C/Cn1c(N(C)Cc2ccccc2)nc2c1c(=O)[nH]c(=O)n2C | 0.9 | 9 | / | -9 | / | 1.1
CCCn1c(NC(=O)c2ccc(Cl)c(S(=O)(=O)N3CCCC3)c2)nc2ccccc21 | 0.2 | 84* | -8 | 83* | 9 | 0.2
CCN(CC)C(=O)C(=O)N/N=C/c1cccc(Br)c1 | 0.9 | 6 | 11 | 2 | -9 | 1
O=C(c1cccc(C(=O)N2CCN(c3ncccn3)CC2)c1)N1CCN(c2ncccn2)CC1 | 0.9 | 13 | -4 | 0 | 6 | 1
COC(=O)Nc1cccn(Cc2c(Cl)cccc2Cl)c1=O | 2.5* | -145 | 9 | 87* | -11 | 0.1
CCCCCOC(=O)Cn1c(SCC(=O)Nc2ccccc2)nc2c1c(=O)[nH]c(=O)n2C | 0.8 | 22 | 1 | 24 | -1 | 0.8
O=C(NCCCCCNC(=O)c1cccnc1)c1cccnc1 | 0.9 | 14 | -2 | 1 | 0 | 1
CC(=O)N1CCc2cc3nc(C)cc(C)c3cc21 | 0.9 | 7 | 0 | 4 | 1 | 1
CCOC(=O)CC(=O)CSc1ncnc2c1cnn2-c1ccccc1 | 0.6 | 37 | 6 | 27 | -6 | 0.7
CCOC(=O)c1c(C)c(-c2ccccc2)n(CC(=O)N2CCN(C)CC2)c1C | 1.1 | -9 | 2 | 14 | -3 | 0.9
CCN(CC(=O)Nc1cccc(OC)c1)C(=O)c1ccc(C)s1 | 0.3 | 72* | -3 | 76* | 5 | 0.2
O=C(CCSc1nnc(-c2ccco2)o1)Nc1ccccc1 | 0.7 | 28 | 6 | 79* | -5 | 0.2
CCCCNC(=O)C1CCCN1C(=O)Nc1cccc(OC)c1 (stereo unspecified) | 1.1 | -8 | 1 | -7 | -1 | 1.1
Cc1ccc(C)c(Cn2c(=O)n(CCC(=O)NCc3ccco3)c(=O)c3sccc32)c1 | 0.9 | 9 | 6 | -5 | -4 | 1.1
COc1ccc(NC(=O)c2ccco2)cc1NC(=O)c1cccs1 | 0.4 | 55* | -1 | 57* | 3 | 0.4
CCNC(=O)n1nccc1C(C)Oc1ccc(Cl)cc1 (stereo unspecified) | 0.3 | 71* | -4 | 88* | 3 | 0.1
COc1ccccc1C(=O)O/N=C(\N)c1ccc(Cl)cc1 | 3* | -199 | -8 | 0 | 10 | 1
CCOC(=O)c1sc2nc(CC(=O)OC)nc(N3CCN(c4ccc(OC)cc4)CC3)c2c1C | 0 | 96* | -12 | 89* | 11 | 0.1
Cc1nn(Cc2ccccc2Cl)c(C)c1N | 0.9 | 8 | -12 | 75* | 14 | 0.3
Cn1ccnc1SCC(=O)Nc1ccccc1 | / | / | -3 | / | 6 | /
N#Cc1c(-c2ccc(Cl)cc2)nc2n(c1=O)CCCS2 | 0.7 | 33 | 13 | 49 | -12 | 0.5
O=C(c1ccccc1)c1coc2ccc(O)c(Cl)c12 | 0.4 | 64* | 9 | 90* | -10 | 0.1
